The whole screen tested about 48,000 compounds, of which about 13,000 (27%) showed an effect of 50% or more. The list shows a part of the results.
Each compound was assayed on Wolbachia pipientis (assay: Anti-Wolbachia Cell-Based Screen). Conditions: 5 µM.
Assay type: functional
Design: scale not given: in the data most compounds retested in dose-response had high values

SMILES	Percent Effect [%]
CC(=O)Nc1nc(C(=O)N2CCCC(n3ccnc3)C2)cs1 (centres undefined)	-0.04658
O=C(NCC1(O)CCCCC1)c1coc(COc2cccc(F)c2)n1	-6.674
Cc1ccc2nc(C3CCCN3Cc3cccc(CCN)c3)[nH]c2c1 (centres undefined)	-6.155
CC(C)(C(=O)NCc1ccc(C#N)cc1)n1cc(Br)cn1	9.719
Cc1c(C2CCCN(C(=O)C3CC3)C2)n2c(nc1=O)CCC2.Cl (centres undefined)	11.8
CCN(Cc1ccco1)C(=O)NCc1nnc2n1CCC2	-0.2431
COCC(=O)N1CCN(Cc2nnc(C(C)(C)C)o2)CC1	-20.23
Cn1nc2c(cc1=O)CN(CC1CCCCO1)CC2 (centres undefined)	1.26
NC(=O)C1CCN(c2nc3nccc(-c4ccccc4)c3c(=O)[nH]2)CC1	-1.836
O=C(c1csc(-c2ccco2)n1)N1CCN2CCCCC2C1 (centres undefined)	-12.72
Cn1ncc(NC(=O)Cn2ccc(-c3ccc(F)cc3)n2)n1	6.673
Cc1cc(F)c2c(c1)CCCN2Cc1cc(=O)n(C)c(=O)n1C	117.6
CCn1nnc2c1C(COC)CN(Cc1ccco1)C2 (centres undefined)	114.9
CCc1csc(C2CCCN(C(=O)c3cnc[nH]3)C2)n1 (centres undefined)	106.6
Cc1nc2c(c(C)c1CC(=O)Nc1cccc(C#N)c1)c(=O)[nH]n2C	-6.097
CCOCC1CN(Cc2cnn(C)c2)Cc2nn(C)cc21.O=C(O)C(F)(F)F (centres undefined)	-12.04
C[C@@H]1CN(C(=O)CSc2nncn2C)C[C@@]1(O)C1CC1	-9.811
CC(NC(=O)COc1cccc[n+]1[O-])C1CC1 (centres undefined)	-6.842
COc1cccc(C(O)CNC(=O)CC2CCCCC2)c1 (centres undefined)	1.218
CN(C)C(=O)c1ccc(NCCNc2ccc3ccccc3n2)nc1	-5.082
CSc1nccn1-c1cccc(C(=O)NCC2CC2)c1	-0.4347
N#Cc1ccc(Cl)cc1NCC1CC1	111.8
CN(CCNC(=O)Nc1cnn(C)c1)Cc1ccc(F)cc1	113
COCCCN1CC2(CCN(C(=O)c3ccc(=O)n(C)c3)CC2)CC1=O	118.9
COc1ccc(SC(C)C(=O)N2CCC(O)CC2)cc1 (centres undefined)	1.982

SMILES	Percent Effect [%]
N#Cc1cccnc1NCc1cccnc1N1CCCCC1	16.56
CC(C)(CNC(=O)Nc1cccc(-c2nccs2)c1)C(N)=O	2.635
O=C(CN1CCOC(CNc2cccnn2)C1)N1CCCCC1 (centres undefined)	113.9
CCn1cc(N)c(-c2nnc3n2CCCC3)n1	106
Cc1cc(N(C)C)nc(N2CCCC2c2cc(C)on2)n1 (centres undefined)	41.35
Cc1csc(C2CCCN(C(=O)c3cnc[nH]3)C2)n1 (centres undefined)	-6.546
COCC(=O)N1CCC2(CC(C(=O)NCc3cccnc3)=NO2)C1 (centres undefined)	-9.027
CC(C)CCC(=O)NC(C#N)CC(C)C (centres undefined)	5.343
Cc1nnc(NC(=O)NC2CCOc3ccccc32)s1 (centres undefined)	11.11
O=C(C1CCC2(CCN(c3ncccn3)CC2)CO1)N1CCCC1 (centres undefined)	10.33
Cc1csc2c(C3CCN(C(=O)Cn4cncn4)CC3)nc(C)n12	67.21
Cc1ccc2c(c1)C1(CCNCC1)CC2N1CCOCC1 (centres undefined)	0.9204
Cc1ccc(N2CCC3(CCN(Cc4csc(C)n4)C3=O)C2)nn1 (centres undefined)	95.91
OCCN1CCc2[nH]nc(C(c3ccccc3)c3ccccc3)c2C1	13.32
Cc1nc(CN2CCCN(CC(=O)Nc3cccnc3)CC2)no1	-4.253
Cn1cnc2c1C(C(=O)N1CCCO1)N(C(=O)c1ccccc1)CC2 (centres undefined)	-3.517
CC(SCCC(=O)NC(N)=O)c1cccc(F)c1 (centres undefined)	-9.647
Cc1ncc(CN2CCN(C(=O)C3CCC3)[C@@H]3CS(=O)(=O)C[C@@H]32)cn1	112.3
O=C(O)C(F)(F)F.O=S(=O)(Cc1ccccc1)N1CCCn2cnc(CN3CCCC3)c2C1	-19.91
COc1ccc(F)c(CN2CCC(c3cc(O)nc(C)n3)C2)c1.O=C(O)CC(O)(CC(=O)O)C(=O)O (centres undefined)	-11.82
CC(C)c1nc(C2CCCN(C(=O)CN3CCN(C)CC3)C2)no1 (centres undefined)	-17.54
CN(Cc1nnc(-c2ccco2)o1)Cc1nc2c(s1)CCCC2	-12.52
CC(C)(C)c1cc(NC(=O)CN2CCCC(Cn3cncn3)C2)on1 (centres undefined)	1.148
COCCOc1ccc(S(=O)(=O)Nc2cccnc2O)cc1C	-11.72
Cc1c(NC(C)C(C)C)cccc1C(=O)NCc1nnc(C)n1C (centres undefined)	0.4576

SMILES	Percent Effect [%]
Cc1ccoc1C(=O)N1CCCc2c(c(=O)n(C)n2C)C1	-8.814
COCCn1ccc(NC(=O)Nc2ccncc2)n1	5.636
CC(C)COCC1CN(Cc2ccco2)Cc2ncn(C)c21 (centres undefined)	120.7
CCN(Cc1noc(CC(C)C)n1)Cc1ccccc1C(=O)O	3.594
Cc1cc(-c2cccc3c2CCNC3)cnc1-n1cnnc1	3.521
CN(C)C(=O)[C@@H]1CCO[C@@H]2CCN(Cc3ccc4c(c3)OCO4)C[C@@H]21.O=C(O)C(F)(F)F	-16.18
CC(C)(C)OCC1CN(Cc2cccs2)S(=O)(=O)c2cnccc2O1 (centres undefined)	118.6
CC(OCC(F)(F)F)C(=O)Nc1ccc(-n2cncn2)nc1 (centres undefined)	-8.836
COc1cccc(CN2CC(O)CN(C(=O)C(C)(C)C)CC2=O)c1OC (centres undefined)	116.9
CC(C)NC(=O)NCCCc1cccc(F)c1	-3.402
O=C(c1cccnc1)N1CCc2c(nc(N3CCCC3)[nH]c2=O)C1	113.8
CCc1ncncc1C(=O)NC1CCc2nc(C)cn2C1 (centres undefined)	106.8
CC(=O)N1CCn2c(-c3cccc(F)c3)cnc2C12CCNCC2.O=C(O)C(F)(F)F	7.148
COc1ccc(C(C(=O)O)N(C)Cc2ccon2)cc1Cl (centres undefined)	4.9
CCN(Cc1noc(C(C)C)n1)Cc1ccc(C#N)cc1F	13.78
CC(NCC(=O)Nc1ccc(N2CCCCCC2)cc1)c1cccs1 (centres undefined)	140.9
O=c1c(-c2ccnc(N3CCCC[C@@H]3CO)n2)cnc2sccn12	125.6
COc1ccc2c(CN3CCCN(Cc4ccncc4)CC3)n[nH]c2c1	-3.33
CNc1cc(C)nc(N2CCN(Cc3ccccc3)CC(O)C2)n1 (centres undefined)	10.53
O=C([C@@H]1C[C@@H]2CCN(Cc3ccco3)C[C@H]2O1)N1CCCO1	-6.348
Cc1n[nH]c(C2CN(C(=O)c3scnc3C)CCO2)n1 (centres undefined)	-53.57
O=C(c1cccnc1)N1CCOC(c2ccc(-c3cncnc3)cn2)C1 (centres undefined)	91.28
O=C(O)C(F)(F)F.O=C(O)C(F)(F)F.c1ccc(CN2CCc3ncnc(C4CC4)c3CC2)nc1	-2.713
O=C(O)c1cccn1-c1ccc2c(c1)OCCO2	96.33
CCN(C)c1ncnc2c1CCN(C(=O)N1CCOCC1)CC2	-3.195

SMILES	Percent Effect [%]
Cc1cnn(CCCNC(=O)NCCC(=O)Nc2ccccc2)c1	97.62
COc1cnc(N2C[C@H](CO)C[C@H](CN3CCOCC3)C2)nc1	-6.58
CC(=O)NC(C(=O)N1CCn2cncc2C1)C(C)C (centres undefined)	3.291
CC(C)c1nccn1CC(=O)Nc1ccnn1C(C)C(C)C (centres undefined)	205.7
Cc1oncc1C(=O)NCC(c1ccccc1Cl)N1CCOCC1 (centres undefined)	10.8
Cc1cccnc1C(=O)N1CCCCC1c1[nH]ncc1S(C)(=O)=O (centres undefined)	-7.963
CN(C)C(=O)c1ccccc1NC(=O)N(C)Cc1ccccc1O	-13.22
Cc1ccnn1CCC(=O)N1CCN(C2CCc3ccccc3C2)CC1 (centres undefined)	-3.022
COc1cc(NCC(=O)NC(C)(C#N)C(C)C)cc(OC)c1OC (centres undefined)	-11.73
CC(C)(C)c1cc(NC(=O)CN(Cc2ccco2)Cc2cccs2)on1	15.1
CN(C)C(=O)[C@H]1C[C@@H]2CN(S(=O)(=O)c3ccccc3)C[C@H]1O2	1.569
Cc1nc[nH]c1CN(Cc1ccc(F)cc1)C1CC(C)(C)NC(C)(C)C1	102.8
Cc1cc(C(=O)N2CCc3nnc(N)cc3C2)c(C)n1-c1cccnc1	-7.22
O=C(CO)N1CC[C@@H](N2CCN(c3ccccc3F)CC2)[C@H](O)C1	5.557
CCSCc1ccc(C(=O)N2CCCN(CC(N)=O)CC2)cc1	111.3
COc1cc(NC(=O)C2CC(=O)N(c3cccc(Br)c3)C2)ncn1 (centres undefined)	-7.851
COc1ccccc1Oc1ncccc1CNC(=O)[C@@H](C)NC(C)=O	-4.174
COc1cc(C(=O)NCC2(N(C)C)CCN(C)CC2)c2ccccc2n1	126.6
CC(C)C(=O)N1CCOC2(COCCN(c3ncccn3)C2)C1 (centres undefined)	1.497
O=C(CC1CC1)N1C[C@@H]2CCN(c3cccnc3)C[C@@H]2C1.O=C(O)C(F)(F)F	87.47
CCC(=O)N1CC[C@@H]2[C@H](CC1)N(Cc1cccc(C)n1)CCS2(=O)=O.O=C(O)C(F)(F)F	-0.9694
CCOc1ccc(C(=O)N(Cc2cnn(C)c2)C(C)C)cc1	-5.805
CN(C)C(=O)[C@H]1C[C@@H]2CCN(Cc3ccoc3)C[C@@H]2O1.O=C(O)C(F)(F)F	113.2
Cc1cccc(-c2noc(C)c2C(=O)NC2CCCOC2)c1.O=C(O)CC(O)(CC(=O)O)C(=O)O (centres undefined)	154

From ChEMBL document CHEMBL3988442, “University of Dundee, Small-Polar-MMV Screening Library” (2021)
